Measurements: PubChem BioAssay (NCI)
This is part of a sample that, as a whole, favours compounds with a hit. Of some 83,000 tested, about 20% had one in any assay.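 Each cell line was grown in a 96-well plate and treated with one concentration of compound for 48 hours. Values below 10 were considered active.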 A number with no mark means an inactive call. Activity calls are given as the source filed them.

What was measured:
Assay in all cases: NCI-60 one-dose screen, 48 h (100 = growth as untreated, 0 = no growth, -100 = all killed)
Conditions in all cases: 10 µM
NCI-H23 lung = test system: NCI-H23 lung
NCI-H226 lung = test system: NCI-H226 lung
NCI-H322M lung = test system: NCI-H322M lung
HOP-62 NSCLC = test system: HOP-62 NSCLC
NCI-H460 lung = test system: NCI-H460 lung
HOP-92 NSCLC = test system: HOP-92 NSCLC
NCI-H522 lung = test system: NCI-H522 lung
A549/ATCC NSCLC = test system: A549/ATCC NSCLC
786-0 renal = test system: 786-0 renal
COLO 205 colon = test system: COLO 205 colon

Row | Structure (SMILES) | growth (NCI-H23 lung) | growth (NCI-H226 lung) | growth (NCI-H322M lung) | growth (HOP-62 NSCLC) | growth (NCI-H460 lung) | growth (HOP-92 NSCLC) | growth (NCI-H522 lung) | growth (A549/ATCC NSCLC) | growth (786-0 renal) | growth (COLO 205 colon)
1 | Cc1cccc2cc(-c3cc(-c4ccccc4)nc(=O)[nH]3)c(Cl)nc12 | 88.7% | 75.7% | 89.9% | 109% | 80.7% | 77.1% | 87.7% | 96.4% | 91.6% | 119%
2 | O=C1CCC(N2Cc3c(NCc4ccc(-c5ccccc5)cc4)cccc3C2=O)C(=O)N1 (stereo not given) | 72.9% | 55.1% | 77.2% | 74.4% | 36.4% | 24.3% | 82.7% | 71.6% | 70.8% | 82%
3 | Cc1cc(=O)oc2cc(OCCCCOc3ccc(/C=C/C(=O)Nc4ccc(F)c(Cl)c4)cc3)ccc12 | 87% | 95.9% | 93.4% | 108% | 86.7% | 115% | 94.6% | 79.7% | 94.9% | 115%
4 | O=C(c1ccc(Cl)cc1)C1[C@H](c2ccc(Br)cc2)[C@@H](c2ccccc2)NC12C(=O)Nc1ccc(Cl)cc12 (stereo not given in full) | -83.6% (active) | -85.6% (active) | -28.6% (active) | -73.4% (active) | -63% (active) | -69.2% (active) | -79.5% (active) | -44% (active) | -68% (active) | -87.7% (active)
5 | CC1(c2ccccc2)NC(=O)N(CC(=O)Nc2ccc(C(=O)/C=C/c3ccc(Cl)cc3)cc2)C1=O (stereo not given) | 18.6% | -0.196% (active) | 51.1% | 35.6% | 21.5% | -10.4% (active) | 41.4% | 6.84% (active) | -21.5% (active) | -24.4% (active)
6 | COc1ccc(OC)c(/C=N/NC(=O)c2ccc3nc(-c4ccc(Cl)cc4)[nH]c3c2)c1 | 66.1% | 64.3% | 71.1% | 81.6% | 82.5% | 63.4% | 59.1% | 91.2% | 73.4% | 81.7%
7 | O=C1Nc2ccc(Cl)cc2/C1=C/c1cccc(OCc2ccccc2)c1 | 31% | 17.2% | 44.6% | 32.9% | 13.5% | 16.5% | 35.9% | 43.2% | 40.5% | 45.8%
8 | Cc1ccc(S(=O)(=O)c2nc(-c3ccccc3)oc2S(=O)(=O)CC(=O)N2CCCC2)cc1 | -77.9% (active) | 56.3% | 73.6% | 78.3% | 26.4% | -85.6% (active) | -96.3% (active) | 63.4% | -57.3% (active) | -93.2% (active)
9 | O=C(NO)c1ccc(Cn2ccc3c(NCc4ccccc4)ncnc32)cc1 | -74.3% (active) | 23.8% | 30.2% | 12.7% | 11.1% | -19% (active) | -51.5% (active) | 28.1% | 22.7% | -60.1% (active)
10 | COc1cc(/C=N/NC(=O)c2ccc3nc(-c4ccc(Cl)cc4)[nH]c3c2)cc(OC)c1OC | -68.4% (active) | -50.5% (active) | 3.86% (active) | -77.5% (active) | -34.8% (active) | -64.5% (active) | -44.2% (active) | 29.2% | -4.1% (active) | -9.12% (active)
11 | CN1C(=O)N(C)C2SC(N/N=C/C=C/c3ccccc3)=NC21 (stereo not given) | 84.9% | 79.3% | 93.9% | 85.9% | 94.5% | 97.9% | 56.1% | 87.5% | 73.9% | 122%
12 | CNCc1cccc2c1OCCCCCC[C@@](C)(O)CC1(CC1)S(=O)(=O)c1ccc(cc1)-c1cnc(N)c(n1)C(=O)N2 | -95.4% (active) | -75.7% (active) | -96.8% (active) | -84.3% (active) | -74.8% (active) | -67.8% (active) | -87.2% (active) | -79.5% (active) | -82.9% (active) | -89.9% (active)
13 | Cc1ccc(NCC(=O)Nn2c(COc3ccccc3)nc3ccccc3c2=O)cc1 | 67.8% | 66.3% | 85.9% | 27.4% | 81.4% | 58.1% | 71.7% | 77.9% | 66.4% | 85%
14 | O=C(c1ccc(O)cc1)C1[C@H](c2ccccc2Br)[C@@H](c2ccccc2)NC12C(=O)Nc1ccc(Br)cc12 (stereo not given in full) | 46.4% | 36.5% | 55.6% | 53.2% | 31.1% | 53.3% | 0.143% (active) | 34.4% | 47.8% | 29.7%
15 | C=C1CCC2C3(C)COC(c4ccccc4F)OC3CCC2(C)C1C/C=C1/C(=O)OCC1O (stereo not given) | -38.8% (active) | -25.6% (active) | 14.5% | -41.7% (active) | -14.6% (active) | -37.5% (active) | -72.5% (active) | -5.16% (active) | -86.8% (active) | -56.3% (active)
16 | Cc1noc2c(Cc3ccc([N+](=O)[O-])cc3)nn(CC(=O)N/N=C/c3ccc(Br)cc3)c(=O)c12 | 87.7% | 67.7% | 104% | 72.4% | 81.5% | 50.6% | 98.6% | 65.1% | 4.46% (active) | 119%
17 | Cc1ccc(CSc2nc(-c3ccc(F)cc3)c(C#N)c(=O)[nH]2)cc1 | 103% | 99.1% | 98.6% | 102% | 109% | 96.7% | 87.1% | 89.8% | 100% | 131%
18 | CCCn1c(=O)c2[nH]c(-c3ccc(OCc4nc5ccc(C#N)cc5[nH]4)cc3)nc2n(CCC)c1=O | 81.5% | 51.2% | 76.3% | 77.9% | 66.2% | 78.5% | 71.1% | 79.9% | 72.1% | 94.9%
19 | COc1ccc(CCN2C(=O)/C(=C/c3csc(C#N)n3)SC2=S)cc1OC | 38.5% | 100% | 101% | 111% | 98.4% | -5.19% (active) | -66.7% (active) | 95% | 21.1% | -27.5% (active)
20 | Cc1ccc(-c2nc3ccc(C(=O)N=Nc4c(O)[nH]c5ccc(Br)cc45)cc3[nH]2)cc1 | -3.58% (active) | 91.7% | 77.7% | 68.7% | 47.8% | 88.3% | 25% | 87.1% | 36.3% | 61%
21 | COc1ccc2[nH]cc(/C=N/Nc3ccc(Br)cn3)c2c1 | 36.6% | 40% | 43.8% | 45.8% | 16.2% | -24.5% (active) | 38.5% | 23% | -3.93% (active) | 37.4%
22 | CN1CCCN(Cc2ccc(C(=O)Nc3cccc(Nc4ccc5cc(O)ccc5n4)c3)cc2C(F)(F)F)CC1 | 68.8% | 103% | 89.1% | 95.9% | 27.7% | 53.3% | 80.3% | 64.7% | 8.41% (active) | 63.2%
23 | O=C(CNc1nc(-c2ccccc2)cs1)Nc1ccccc1 | -86.4% (active) | -2.46% (active) | -96.2% (active) | -62.9% (active) | -11.4% (active) | -8.88% (active) | -81.6% (active) | 7.05% (active) | -25.5% (active) | -83.8% (active)
24 | COc1ccc(N2N=C(c3ccc4c(c3)OCCO4)CC2c2cccc(NC(=O)CCCNS(=O)(=O)c3ccc(F)cc3)c2)cc1 (stereo not given) | 85.7% | 74.5% | 75% | 89.6% | 64.8% | 81.6% | 58.9% | 61.8% | 66.6% | 84%
25 | COc1cc(NC(=O)CSc2nnc(-c3ccc4nc(-c5ccc(Cl)cc5)[nH]c4c3)o2)cc(OC)c1OC | 40.3% | 38.7% | 90.8% | 89.7% | 67.2% | 128% | 45.1% | 90.4% | 78.3% | 82.4%
26 | O=C(c1ccccc1)n1ccc(-c2cc3cc(Br)ccc3oc2=O)n1 | 19% | 27.5% | 31.1% | 20% | 9.4% (active) | 34.7% | 1.16% (active) | 33.9% | 16.1% | 11%
